Screening results deposited in PubChem by The Scripps Research Institute Molecular Screening Center.
TEAD-YAP block: TEAD-YAP interaction inhibition, primary screen, TEAD-YAP interaction inhibitor project, luminescence, HEK-TIYL cells | TEAD-Gal4/YAP UAS-luciferase luminescence | inhibition, % at 9.12 µM | 640,000 tested, 1.4% active | AID 1259422, 2018; in the data active = inhibition above about 32%;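 also: 0% = median of test compound wells and 100% = reference inhibitor wells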
MITF primary: MITF inhibitors, primary screen, biochemical, AlphaScreen, human | AlphaScreen MITF homodimerization, bead proximity signal | inhibition, % at 2.6 µM | Microphthalmia-associated transcription factor (Homo sapiens), O75030 | 650,000 tested, 0.91% active | AID 1259374, 2018; in the data active = inhibition above about 50%;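 also: 0% = vehicle wells with protein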
FBW7 activator: FBW7 E3 ligase activators, primary screen, biochemical, AlphaScreen, human; AlphaScreen FBW7–phospho-cyclin E peptide binding, activator screen; normalized activity (activation), % at 26.1 µM; 650,000 tested, 0.13% active; AID 1259310, 2017; in the data active = normalized activity above about 1.9%;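 also: purified mutant Fbw7 with reduced substrate affinity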
GPR151 ag: activators of human GPR151, primary screen, cell-based, PathHunter beta-arrestin, luminescence | G-protein coupled receptor 151 (Homo sapiens), Q8TDV0 | PathHunter beta-arrestin GPR151 cells | activation, % at 11.2 µM | 650,000 tested, 1% active | AID 1508602, 2020; in the data active = activation above about 4.9%;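 also: 0% = median of compound wells and 100% = cells with positive control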
Target sequence (Q8TDV0 whole entry, looked up): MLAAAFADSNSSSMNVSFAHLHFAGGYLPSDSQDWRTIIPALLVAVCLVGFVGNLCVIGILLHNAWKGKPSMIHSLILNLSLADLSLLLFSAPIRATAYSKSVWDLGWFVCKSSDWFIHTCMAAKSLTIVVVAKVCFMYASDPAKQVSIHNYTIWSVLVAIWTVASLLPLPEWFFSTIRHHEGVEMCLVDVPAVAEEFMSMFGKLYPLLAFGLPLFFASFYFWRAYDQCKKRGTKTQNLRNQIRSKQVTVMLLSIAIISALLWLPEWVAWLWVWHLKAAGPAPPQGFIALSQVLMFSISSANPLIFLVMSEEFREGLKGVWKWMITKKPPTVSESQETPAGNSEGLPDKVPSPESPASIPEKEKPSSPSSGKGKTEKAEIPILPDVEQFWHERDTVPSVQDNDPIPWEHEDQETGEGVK
GPR151 conf act: GPR151 activators, triplicate retest, confirmation, cell-based, PathHunter beta-arrestin, luminescence. shares compounds with GPR151 ag. GPR151 PathHunter beta-arrestin cells, 90 min; % of EA-reagent control over plate median. activation, % at 11.2 µM. 6,700 tested, under 10 active;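 active = mean percent activation across replicates above the confirmation screen cutoff of 4.91%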
GPR119 ag: GPR119 activators in beta-arrestin cells, counter-screen for GPR151 activator project, cell-based, PathHunter beta-arrestin, luminescence, triplicate. shares compounds with GPR151 ag. 90 min; 0 = compound-well median, 100 = enzyme-acceptor control. activation, % at 11.2 µM. 6,700 tested, 0.3% active;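 active = mean percent activation in the counterscreen above 29.09%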;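 also: counterscreen on off-target GPR119 to flag nonselective hits from the GPR151 activator screen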
Active calls of the source: *; · = not tested or not shown. Only some compounds are listed: those with a hit (about 3.4% of all), similar ones and a draw of the others.

SMILES	TEAD-YAP block	MITF primary	FBW7 activator	GPR151 ag	GPR151 conf act	GPR119 ag
CC(=O)N(C)c1nc(-c2ccccc2C)ccc1C(=O)Nc1ccon1	0.0	6.4	1.4	-2.0	·	·
O=C(Nc1cc(Sc2ccc(F)cc2)cc([N+](=O)[O-])c1)c1oc(=O)c2ccccc2c1-c1ccccc1	-4.0	4.0	0.1	-1.9	·	·
CC(C)CC(c1nnnn1Cc1ccc(F)cc1)N1CCN(C)CC1 (centres undefined)	3.4	8.2	0.0	2.3	·	·
CCOC(=O)CNc1c(-c2ccc(OC)c(O)c2)nc2ccc(C)cn12	-34.4	10.2	-0.1	5.5*	-0.4	0.8
COc1ccc2[nH]cc(NC(=O)NCC3CCCO3)c(=O)c2n1 (centres undefined)	-3.8	-7.8	-0.1	-0.7	·	·
COc1ccc(O)c(/C=N/N=C2/C(=O)Nc3ccccc32)c1	8.9	15.4	0.0	6.6*	-0.3	-5.3
C#CCN(CC#C)c1cccc(Cl)c1	-2.6	11.2	0.0	8.2*	-0.7	-5.7
Cc1ccccc1OCC(=O)NNC(=O)C(F)(F)F	-2.6	-0.9	0.1	5.1*	0.1	-0.9
Cc1ccncc1-c1ncn(-c2ccc(Nc3nccc(-c4cc(F)cc(N5CCOCC5)c4)n3)cc2)n1	8.2	-1.8	0.0	-0.6	·	·
O=C1N[C@@H](CO)C(=O)N2CCN(Cc3ccc4ncccc4c3)C[C@H]12	0.4	-0.8	-0.2	0.4	·	·
COC(=O)Oc1ccc2c(=O)c(Oc3cc(C)cc(C)c3)c(C(F)(F)F)oc2c1	0.9	-7.5	0.2	-0.1	·	·
CCOc1ccc(C)cc1S(=O)(=O)NCC(c1cccn1C)N1CCCC1 (centres undefined)	1.0	8.8	-0.1	5.2*	0.2	-1.5
CCCc1ccc(OCC(=O)Oc2c(C)cccc2C)cc1	2.1	5.9	0.0	0.8	·	·
Cc1c(O)ccc(C(=O)CN2CCN(c3ccccc3F)CC2)c1O	3.1	-0.7	-0.1	5.0*	0.7	0.9
O=C(Nc1ccc(Cl)cn1)c1ccccc1Cl	-69.4	5.7	0.2	-3.8	·	·
COC(=O)COc1cccc2c1ccc1c3c(c(=O)oc12)CCCC3	-0.4	6.4	0.1	-0.3	·	·
COc1ccc(CNC(=O)CN(C)S(=O)(=O)c2ccc(Cl)cc2)cc1	4.3	13.2	-0.1	5.4*	-0.1	-4.8
CC1(CCc2ccccc2)NC(=O)N(N)C1=O (centres undefined)	15.9	-2.6	0.3	6.7*	-0.7	-3.4
CCN(CC)C(=O)CCS(=O)(=O)c1cccc2nsnc12	10.9	20.5	0.0	-0.3	·	·
COc1ccc(-c2c(C)nn3c(NCCCn4ccnc4)c(C)c(C)nc23)cc1	-15.7	8.6	-0.2	-0.7	·	·
CC(C)N1CCC(=NNC(=O)c2ccc(C(C)(C)C)cc2)CC1	-0.4	-6.1	0.0	6.7*	2.2	-2.2
O=C(NCCc1c[nH]c2ccccc12)C12CC3CC(CC(O)(C3)C1)C2	-10.7	6.2	-0.1	7.6*	-0.1	-0.7
Cc1ccc2c(CSc3n[nH]c(N)n3)cc(=O)oc2c1	5.2	-2.1	0.1	-0.8	·	·
CCCNC(=O)c1ccnc(N2CCCC2CO)c1 (centres undefined)	-4.2	16.2	0.2	2.3	·	·
CCOC(=O)N1CCC(N(CCOC)C(=S)Nc2cccc(OC)c2)CC1	-14.0	-1.2	-0.2	8.6*	-1.2	-10.8
SMILES	TEAD-YAP block	MITF primary	FBW7 activator	GPR151 ag	GPR151 conf act	GPR119 ag
Cc1ccc(C(=O)CSc2nc(N)cc(=O)[nH]2)cc1C	-5.9	-10.3	0.0	5.9*	0.7	3.0
COc1ccc(CNc2ncccc2N)cc1	-21.1	16.5	0.0	-0.4	·	·
COc1ccc(-n2c(C)c(C(=O)O)c3cc(OC)c4ccccc4c32)cc1	15.7	2.9	-0.1	4.9*	0.3	5.4
Cc1ccc(NC(=O)c2ccco2)cc1Cl	-57.2	1.1	0.1	-1.3	·	·
Cn1nccc1Nc1cccc(C(=O)NCCOc2ccccc2)n1	-32.8	5.5	-0.1	10.9*	-0.7	-1.3
COCC(=O)NCC1CCC2(CCN(C/C(C)=C/c3ccccc3)CC2)O1 (centres undefined)	4.9	-4.3	-0.1	5.1*	0.7	10.0
COc1ccc(-c2n[nH]c3c2C(c2ccc(F)cc2)NC3=O)cc1 (centres undefined)	14.3	4.2	-0.1	1.8	·	·
COc1cc2c(cc1OC)CN(Cc1cccc([N+](=O)[O-])c1)CC2	-1.8	11.5	0.0	8.0*	0.5	13.0
O=C(COc1ccc(Cl)cc1)Nc1ccc2c(c1)C(=O)N(c1ccccc1)C2=O	8.9	8.0	0.1	11.2*	-0.2	-0.3
CC12C=CC(C)(O1)C1C(=O)N(c3ccc(-c4ccccc4)cc3)C(=O)C12 (centres undefined)	-2.7	-13.1	-0.1	5.7*	-1.0	-14.8
CCN(CC)CCOC(=O)c1c(C)nc2n(C)c3ccccc3n12	14.8	8.4	0.9	0.4	·	·
O=C(Nc1ccccc1)N[C@H]1C[C@H]2C(=O)N3CCC[C@@H]3C(=O)N2C1	-15.4	14.6	1.2	10.2*	1.6	19.2
CCN(CC)S(=O)(=O)c1ccc(OC)c(NS(=O)(=O)c2cccc([N+](=O)[O-])c2)c1	-0.3	24.3	0.1	6.2*	0.3	4.3
Cn1c(Cn2nnc(-c3ccccc3)n2)nnc1SCC(=O)Nc1ccccc1Cl	-13.1	-3.8	-0.2	7.6*	0.8	18.7
CC(=O)Nc1ccc(Nc2cc(C)nc(Nc3ccccn3)n2)cc1	-47.3	16.3	0.3	0.1	·	·
Cc1cc(C(=O)Nc2sc3c(c2C#N)CCC(C)C3)cs1 (centres undefined)	-64.9	-1.3	-0.1	8.3*	0.3	-11.5
NS(=O)(=O)c1ccc(CCNC(=O)CCCn2c(SCc3ccc(F)cc3)nc3ccsc3c2=O)cc1	19.3	6.8	0.0	1.6	·	·
CCNc1nc(Oc2ccc(C(=O)OCC)cc2)nc(N(C)C)n1	-1.7	-13.2	0.0	0.5	·	·
CC(C(=O)c1ccc(Br)cc1)N1C(=O)NC(C)(c2ccccc2)C1=O (centres undefined)	1.4	7.7	0.6	-1.8	·	·
O=C(NCCN1CCOCC1)C1CCN(c2ccc(NCc3cccnc3)nn2)CC1	8.7	4.0	0.1	6.1*	-0.4	4.3
O=c1cc(CO)oc(C(Nc2ccccn2)c2cccc(Cl)c2)c1O (centres undefined)	-10.0	-0.1	-0.1	5.0*	-0.3	11.5
